Each structure is given as a SMILES string. Records with an inconclusive call do not appear. The source made the active and inactive calls.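 How the source made its calls, unless noted: active means inhibition above the screen-wide mean plus 3 SD, about 51%; inactive means the rest.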

Test [1] in a line: yeast TOR pathway RPL19A-GFP modulators, primary screen, cell-based, S. cerevisiae, multiplex flow cytometry (AID 1862; in the data active means percent of DMSO control GFP below about 86%;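 further: lower values mimic rapamycin by blocking the RPL19A rise seen in DMSO cells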). Conditions: S. cerevisiae RPL19A-GFP strain, flow cytometry fluorescence, 3 h; at 10 µM; stronger effect = lower value.
Test [2] is described as follows: modulators of MEP2-GFP levels in yeast, primary screen, S. cerevisiae, multiplex flow cytometry (AID 1867;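 active means GFP response, as percent of the DMSO control, above the screen-wide mean plus 3 SD, about 139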;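 further: median GFP channel fluorescence of barcode-gated MEP2-GFP cells measured by flow cytometry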). The following applies: S. cerevisiae MEP2-GFP strain, 3 h, at 10 µM, stronger effect = higher value, 100% means same as DMSO wells.
Test [3] is described as follows: modulators of CIT2-GFP expression in yeast, primary screen, S. cerevisiae, GFP fusion, multiplex flow cytometry (AID 1870;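 active means percent response above a set limit, the screen-wide mean plus 3 SD, cut at about 130% in these data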;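 further: barcoded CIT2-GFP strain pooled with four other GFP strains with rapamycin as positive control; median GFP fluorescence per well over plate mean of DMSO wells so 100% = DMSO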). The following applies: 3 h, at 10 µM, stronger effect = higher value. A general note: A flow cytometer gives signals particle by particle.
A short description of test [4]: modulators of LAP4-GFP expression in yeast, primary screen, S. cerevisiae, multiplex flow cytometry (AID 1873;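 active means GFP signal, as percent of the solvent control, above the screen mean plus 3 SD, about 149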). The following applies: 3 h, at 10 µM, stronger effect = higher value.
The nature of test [5]: modulators of AGP1-GFP expression in yeast TOR pathway, primary screen, cell-based, multiplex flow cytometry, S. cerevisiae (AID 1887;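 active means GFP signal above the screen-wide mean plus 3 SD, that is over about 124.5% of the solvent control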;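 further: AGP1-GFP fusion strain of S. cerevisiae within a five-strain barcoded multiplex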). Conditions: 3 h, at 10 µM, stronger effect = higher value.
Test [6] in a line: inhibitors of CD8+ T cell-vesicle binding, pilot screen, LFA-1/ICAM-1 modulator project, MLPCN validation set, flow cytometry (AID 2523;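 active means response below a set limit, under 55% cells CD8-positive and vesicle-bound, and CD8 cells' 90th-percentile brightness under 279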;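 on vesicle binding response: mean PE anti-B7-1 fluorescence of CD8+ cells relative to row control; 100% = QL9-loaded vesicles with DMSO vehicle in the same plate row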). The following applies: 2C mouse CD8+ T cells, at 7 µM, stronger effect = lower value; double positive events: measured here: CD8+/vesicle+ event percentage.
Test [7] concerns the target Integrin beta-1 (Homo sapiens) + Integrin alpha-4 (Homo sapiens) (UniProt P13612+P05556). The experiment in a line: inhibition of HUTS-21 binding to VLA-4, pilot screen, VLA-4 allosteric modulator project, U937 cells, HUTS-21 mAb, flow cytometry, validation set (AID 2674;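 active means inhibition above 50%, about 3 SD of the validation set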;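 further: antibody binding induced by the VLA-4 ligand LDV present at three times its Kd; 0% = LDV ligand with antibody and no compound and 100% = antibody without LDV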). Conditions: HUTS-21 LIBS mAb binding, at 6.7 µM, stronger effect = higher value, binding induced by LDV ligand.

A short description of test [8]: superoxide lowering in aged yeast cells, pilot screen, validation compound set (AID 2706;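 active means superoxide response below 65% of plate, a cut near 3 SD across the whole screen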;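 further: yeast exposed to compound for one week at 30 degrees C before staining; 100% = mean of all compound wells on the same plate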). Conditions: S. cerevisiae aging, superoxide DHE fluorescence; at 10 µM; stronger effect = lower value.
Test [9] addresses Beta-adrenergic receptor kinase 1 (Homo sapiens) (UniProt P25098). The experiment in a line: GRK2 binders displacing RNA aptamer, biochemical, validation, human GRK2, bead flow cytometry (AID 488806;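 active means aptamer binding inhibition above 30%, about 3 SD of noise from non-fluorescent compounds; inactive means inhibition at or below 30%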). Conditions: bead-bound GRK2, FAM-aptamer displacement, at 10 µM, stronger effect = higher value.
Test [10] concerns the target Beta-2 adrenergic receptor (Homo sapiens) (UniProt P07550). Briefly: beta2AR agonists driving receptor internalization, pilot screen, cell-based, FAP fluorogen, flow cytometry, validation set (AID 504459;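 active means percent response above 42, roughly 3 SD of non-fluorescent test compounds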;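 further: agonist-driven loss of surface beta2AR via internalization measured by FAP dye flow cytometry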). The following applies: Am2.2-beta2AR cells, FAP surface receptor flow cytometry; at 10 µM; stronger effect = higher value.
Test [11] addresses AP-2 complex subunit beta (Homo sapiens) (UniProt P63010). The experiment in a line: inhibitors of arrestin peptide binding to AP2, pilot screen, biochemical, validation set, GST-AP2 beads, flow cytometry (AID 504541;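 active means inhibition above 54%, about 3 SD of non-fluorescent compounds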;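 further: AP2 carries R879A mutation and is captured from E. coli lysate; bead-bound FITC arrestin peptide fluorescence measuring arrestin peptide binding to AP2; 0% = DMSO wells and 100% = excess unlabeled arrestin peptide control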). Conditions: FITC arrestin peptide, at 10 µM, stronger effect = higher value, AP2 beta2 appendage fragment, R879A mutant.
Test [12] in a line: yeast V-ATPase proton transport modulators, S. cerevisiae, pHLuorin, HTS validation (AID 504600; in the data active means response above about 15%;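 further: plate controls were DMSO for no effect and reference compound for full effect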). The following applies: S. cerevisiae pHLuorin cytosolic pH, at 10 µM, stronger effect = higher value.
In test [13] the test system is anti-desmoglein-3 scFv antibody binding to human DSG3. Briefly: inhibitors of anti-DSG3 scFv binding to DSG3, pilot screen, biochemical, validation compound set, bead-based, flow cytometry (AID 588368;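 active means binding below the plate cutoff, the plate median minus 3 SD, with a reading above zero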;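 further: signal is the median channel fluorescence of bead-bound GFP antibody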). Conditions: Protein G beads, DSG3-Fc, scFv-GFP binding, at 10 µM, stronger effect = lower value.
A short description of test [14]: inhibitors of fungal efflux pumps CDR1, CDR2, MDR1, pilot screen, validation compound set, multiplex, phenotypic (AID 588506;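 active means efflux inhibition above 0.42, the validation set average plus 4 SD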;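 further: Nile Red retained in cells so higher fluorescence means more efflux inhibition; 0 = negative control wells and 1 = enniatin B 25 µM full block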). Conditions: S. cerevisiae pump-expressing triplex, Nile Red efflux flow cytometry; at 10 µM; stronger effect = higher value; the pumps come from Candida albicans.
The target in test [15] is ATP-binding cassette sub-family B member 6 (Homo sapiens) (UniProt Q9NP58). The experiment in a line: ABCB6 transporter inhibitors, pilot screen, K562-ABCB6 cells, flow cytometry, validation set (AID 588550).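 Further: 0% = DMSO wells and 100% = benzethonium chloride 70 µM positive control.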 Conditions: K562-ABCB6 porphyrin accumulation, 1 h, at 10 µM, stronger effect = higher value.
Sequence of ATP-binding cassette sub-family B member 6 (Homo sapiens) (Q9NP58 whole entry, looked up): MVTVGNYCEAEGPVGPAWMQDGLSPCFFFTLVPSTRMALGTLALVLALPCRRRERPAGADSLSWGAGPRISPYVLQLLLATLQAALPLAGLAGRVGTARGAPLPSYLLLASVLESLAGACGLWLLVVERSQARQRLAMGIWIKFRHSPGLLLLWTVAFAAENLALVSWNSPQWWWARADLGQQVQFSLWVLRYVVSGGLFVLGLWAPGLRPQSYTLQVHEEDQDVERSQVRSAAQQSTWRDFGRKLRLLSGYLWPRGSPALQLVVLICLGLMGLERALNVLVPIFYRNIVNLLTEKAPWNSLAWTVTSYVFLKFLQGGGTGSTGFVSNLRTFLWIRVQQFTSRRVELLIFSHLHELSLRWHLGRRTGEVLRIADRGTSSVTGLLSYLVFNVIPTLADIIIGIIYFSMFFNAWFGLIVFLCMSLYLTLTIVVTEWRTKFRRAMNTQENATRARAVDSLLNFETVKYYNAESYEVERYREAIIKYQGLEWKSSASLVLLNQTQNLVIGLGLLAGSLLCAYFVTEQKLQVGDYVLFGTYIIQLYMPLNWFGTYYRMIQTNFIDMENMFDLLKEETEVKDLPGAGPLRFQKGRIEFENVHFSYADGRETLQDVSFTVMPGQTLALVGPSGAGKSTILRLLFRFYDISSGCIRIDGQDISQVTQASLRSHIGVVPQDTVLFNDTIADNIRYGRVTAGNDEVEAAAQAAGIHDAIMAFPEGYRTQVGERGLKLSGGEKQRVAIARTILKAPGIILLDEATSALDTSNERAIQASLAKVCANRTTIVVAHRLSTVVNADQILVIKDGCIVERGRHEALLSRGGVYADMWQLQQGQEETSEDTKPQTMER
A short description of test [16]: promoters of myeloid differentiation in arrested cells, primary screen, cell-based, GFP/MAC1 double positive, flow cytometry, validation set (AID 588685;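 active means differentiation response of at least 50%, scaled between solvent and reference control, from cells with both markers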;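 further: compound exposure lasts four days before antibody staining and flow analysis; 0% = DMSO wells and 100% = 5 µM fulvestrant positive control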). Conditions: ER-HoxA9 marrow cells, stronger effect = higher value, normalized: vehicle 0, fulvestrant 100.

Sequence of AP-2 complex subunit beta (Homo sapiens) (P63010 whole entry, looked up, the tested form may be a part, one chain of several): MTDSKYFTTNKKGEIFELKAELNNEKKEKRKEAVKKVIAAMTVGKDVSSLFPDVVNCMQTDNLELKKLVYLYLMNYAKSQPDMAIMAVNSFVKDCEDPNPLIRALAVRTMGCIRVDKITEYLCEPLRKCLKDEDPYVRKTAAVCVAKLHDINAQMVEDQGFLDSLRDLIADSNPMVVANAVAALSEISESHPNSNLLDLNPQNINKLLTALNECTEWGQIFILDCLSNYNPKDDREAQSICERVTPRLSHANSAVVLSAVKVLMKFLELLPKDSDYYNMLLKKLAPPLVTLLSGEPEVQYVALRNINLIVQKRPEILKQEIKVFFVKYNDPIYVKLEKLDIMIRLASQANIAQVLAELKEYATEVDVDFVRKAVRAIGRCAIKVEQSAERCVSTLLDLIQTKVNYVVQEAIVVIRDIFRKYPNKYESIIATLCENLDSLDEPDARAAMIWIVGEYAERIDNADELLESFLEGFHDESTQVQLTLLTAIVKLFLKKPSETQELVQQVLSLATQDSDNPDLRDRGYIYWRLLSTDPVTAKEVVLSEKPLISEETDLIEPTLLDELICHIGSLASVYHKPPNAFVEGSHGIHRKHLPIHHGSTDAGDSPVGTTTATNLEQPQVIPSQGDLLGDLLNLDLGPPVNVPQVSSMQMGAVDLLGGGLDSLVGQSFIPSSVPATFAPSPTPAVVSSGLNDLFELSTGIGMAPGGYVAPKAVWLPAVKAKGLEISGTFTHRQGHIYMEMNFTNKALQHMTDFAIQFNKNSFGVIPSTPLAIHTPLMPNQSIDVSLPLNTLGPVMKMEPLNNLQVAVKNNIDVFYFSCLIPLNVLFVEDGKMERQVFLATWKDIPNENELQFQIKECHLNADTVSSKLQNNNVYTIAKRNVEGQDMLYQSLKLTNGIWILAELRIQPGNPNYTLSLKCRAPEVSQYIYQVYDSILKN
Sequence of Integrin beta-1 (Homo sapiens) + Integrin alpha-4 (Homo sapiens) (P05556 whole entry, looked up): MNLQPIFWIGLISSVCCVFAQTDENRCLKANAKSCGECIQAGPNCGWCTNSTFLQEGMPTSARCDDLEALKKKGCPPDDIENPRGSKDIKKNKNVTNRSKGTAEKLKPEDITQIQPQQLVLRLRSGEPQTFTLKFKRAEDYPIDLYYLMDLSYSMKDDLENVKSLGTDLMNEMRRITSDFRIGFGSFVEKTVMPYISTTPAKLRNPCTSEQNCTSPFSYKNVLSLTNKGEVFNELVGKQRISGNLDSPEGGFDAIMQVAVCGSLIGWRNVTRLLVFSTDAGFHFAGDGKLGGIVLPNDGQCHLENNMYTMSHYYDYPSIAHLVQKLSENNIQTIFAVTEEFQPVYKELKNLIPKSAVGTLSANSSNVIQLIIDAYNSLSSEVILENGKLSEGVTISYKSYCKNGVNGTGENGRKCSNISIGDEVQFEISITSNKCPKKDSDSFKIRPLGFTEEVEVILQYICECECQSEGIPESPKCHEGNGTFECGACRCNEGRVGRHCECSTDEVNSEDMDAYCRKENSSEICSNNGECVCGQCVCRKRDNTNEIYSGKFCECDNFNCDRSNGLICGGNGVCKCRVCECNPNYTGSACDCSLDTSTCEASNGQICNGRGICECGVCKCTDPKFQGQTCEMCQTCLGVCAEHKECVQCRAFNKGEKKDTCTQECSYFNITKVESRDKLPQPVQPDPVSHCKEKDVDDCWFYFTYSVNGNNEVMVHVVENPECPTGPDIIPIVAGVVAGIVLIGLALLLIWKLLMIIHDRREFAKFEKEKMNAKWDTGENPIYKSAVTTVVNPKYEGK
Sequence of Integrin beta-1 (Homo sapiens) + Integrin alpha-4 (Homo sapiens) (P13612 whole entry, looked up): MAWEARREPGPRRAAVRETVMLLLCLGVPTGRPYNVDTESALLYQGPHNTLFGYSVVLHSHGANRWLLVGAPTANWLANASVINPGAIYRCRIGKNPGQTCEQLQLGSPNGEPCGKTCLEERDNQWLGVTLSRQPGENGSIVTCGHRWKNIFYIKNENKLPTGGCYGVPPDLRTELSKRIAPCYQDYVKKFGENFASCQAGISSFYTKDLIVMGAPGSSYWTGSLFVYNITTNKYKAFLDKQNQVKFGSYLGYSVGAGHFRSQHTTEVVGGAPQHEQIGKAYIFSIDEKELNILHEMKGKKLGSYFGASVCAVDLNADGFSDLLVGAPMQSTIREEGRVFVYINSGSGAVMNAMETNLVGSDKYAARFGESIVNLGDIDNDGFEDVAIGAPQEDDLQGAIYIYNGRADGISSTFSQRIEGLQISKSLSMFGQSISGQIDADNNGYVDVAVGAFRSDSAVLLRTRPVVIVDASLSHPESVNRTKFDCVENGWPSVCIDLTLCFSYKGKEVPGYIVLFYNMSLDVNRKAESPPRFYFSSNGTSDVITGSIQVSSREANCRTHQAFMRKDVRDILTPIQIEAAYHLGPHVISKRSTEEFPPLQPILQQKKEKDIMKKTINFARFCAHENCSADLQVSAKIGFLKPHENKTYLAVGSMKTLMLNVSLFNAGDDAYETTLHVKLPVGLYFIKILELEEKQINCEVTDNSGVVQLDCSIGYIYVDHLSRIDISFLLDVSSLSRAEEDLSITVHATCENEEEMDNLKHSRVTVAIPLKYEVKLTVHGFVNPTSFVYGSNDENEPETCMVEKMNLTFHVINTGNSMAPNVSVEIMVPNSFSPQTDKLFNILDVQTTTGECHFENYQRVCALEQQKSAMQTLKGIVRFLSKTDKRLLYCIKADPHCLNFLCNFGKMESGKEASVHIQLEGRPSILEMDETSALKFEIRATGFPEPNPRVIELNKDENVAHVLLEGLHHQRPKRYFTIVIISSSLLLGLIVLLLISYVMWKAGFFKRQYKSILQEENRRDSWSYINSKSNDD
Sequence of Beta-adrenergic receptor kinase 1 (Homo sapiens) (P25098 whole entry, looked up): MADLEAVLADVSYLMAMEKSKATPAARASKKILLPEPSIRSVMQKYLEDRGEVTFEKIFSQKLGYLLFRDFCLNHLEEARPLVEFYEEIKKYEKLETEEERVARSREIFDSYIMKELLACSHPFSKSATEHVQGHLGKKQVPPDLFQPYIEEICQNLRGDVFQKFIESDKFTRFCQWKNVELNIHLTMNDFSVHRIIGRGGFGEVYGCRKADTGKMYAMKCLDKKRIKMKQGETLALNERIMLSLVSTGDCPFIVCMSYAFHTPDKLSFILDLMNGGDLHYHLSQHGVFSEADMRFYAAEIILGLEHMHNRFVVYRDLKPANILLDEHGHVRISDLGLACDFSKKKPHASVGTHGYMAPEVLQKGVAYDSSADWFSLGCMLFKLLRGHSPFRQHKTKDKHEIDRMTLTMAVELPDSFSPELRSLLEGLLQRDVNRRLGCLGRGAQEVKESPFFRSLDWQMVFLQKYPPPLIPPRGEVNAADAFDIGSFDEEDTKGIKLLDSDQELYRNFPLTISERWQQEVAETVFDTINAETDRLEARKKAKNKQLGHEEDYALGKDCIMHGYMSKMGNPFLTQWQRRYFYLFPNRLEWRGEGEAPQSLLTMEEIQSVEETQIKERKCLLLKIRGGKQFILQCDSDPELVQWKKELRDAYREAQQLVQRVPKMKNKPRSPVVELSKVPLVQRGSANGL
Sequence of Beta-2 adrenergic receptor (Homo sapiens) (P07550 whole entry, looked up): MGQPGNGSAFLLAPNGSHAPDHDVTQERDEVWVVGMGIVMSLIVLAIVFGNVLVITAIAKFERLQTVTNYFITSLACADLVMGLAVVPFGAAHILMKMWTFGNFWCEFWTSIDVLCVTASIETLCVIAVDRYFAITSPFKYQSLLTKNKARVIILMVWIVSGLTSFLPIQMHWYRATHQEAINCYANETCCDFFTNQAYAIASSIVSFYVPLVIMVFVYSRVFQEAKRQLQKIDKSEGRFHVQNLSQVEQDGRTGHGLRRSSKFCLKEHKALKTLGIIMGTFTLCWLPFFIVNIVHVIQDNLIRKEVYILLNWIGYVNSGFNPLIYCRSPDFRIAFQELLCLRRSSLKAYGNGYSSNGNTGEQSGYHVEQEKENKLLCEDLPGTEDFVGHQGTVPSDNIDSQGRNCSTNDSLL

For `CC1(C)C(=O)OC(C(=O)c2ccc(Cl)cc2)C(C)(C)C1=O` (stereo not given), the percent of DMSO control GFP in test [1] is 103% (inactive). The GFP response vs DMSO was 90.9% (inactive) in test [2] and 97.3% (inactive) in test [4]. Also, in test [3], the percent response of DMSO control was 107% (inactive). Besides, in test [5], the GFP response, % of DMSO is 103% (inactive). This molecule gave a double positive events in test [6] of 66.1%. The vesicle binding response in test [6] was 261% (inactive). The inhibition in test [7] was -11.9% (inactive); in test [11], -10.6% (inactive); in test [15], -4% (inactive). Besides, in test [8], the superoxide response (% of plate) was 104% (inactive). Besides, in [9], the aptamer binding inhibition is 2% (inactive). Besides, the response was -5.23% (inactive) in test [10] and -4.25% (inactive) in [12]. Also, the binding (% of control) in test [13] was 99.3% (inactive). The efflux inhibition (fraction of control) in test [14] is -0.01 (inactive). For the same molecule, the differentiation response in [16] was -4.64% (inactive).
As to `CCOc1ccc(C(=O)N2CCCC2C(=O)O)cc1` (stereo not given), the percent of DMSO control GFP in test [1] was 97.9% (inactive). Further, the GFP response vs DMSO in test [2] is 101% (inactive); in test [4] it was 103% (inactive). The percent response of DMSO control in test [3] is 100% (inactive). Also, the GFP response, % of DMSO in test [5] was 102% (inactive). This molecule displayed a double positive events in [6] of 62.9%. Further, the vesicle binding response in test [6] is 163% (inactive). Besides, the values for the inhibition in [7], in test [11] and in test [15] were 13.4% (inactive), 1.45% (inactive) and 6% (inactive), respectively. In test [8], the superoxide response (% of plate) was 107% (inactive). Besides, the aptamer binding inhibition in test [9] is 6% (inactive). Also, the response in test [10] was -15.7% (inactive); in [12] it was 6.32% (inactive). The binding (% of control) in test [13] was 101% (inactive). In addition, in test [14], the efflux inhibition (fraction of control) was -0.04 (inactive). Also, the differentiation response in [16] was -1.05% (inactive).
For `CC(C)(Oc1ccc(CCNC(=O)c2ccc(Cl)cc2)cc1)C(=O)O`, the percent of DMSO control GFP in test [1] was 106% (inactive). Besides, the GFP response vs DMSO was 107% (inactive) in [2] and 101% (inactive) in [4]. Besides, the percent response of DMSO control in test [3] was 96.6% (inactive). The GFP response, % of DMSO in test [5] is 103% (inactive). Moreover, the double positive events in test [6] was determined as 65.7%. Further, the vesicle binding response in [6] is 137% (inactive). The values for the inhibition in test [7], in test [11] and in test [15] were -8.75% (inactive), 23.2% (inactive) and 19% (inactive), respectively. Also, the superoxide response (% of plate) in test [8] is 110% (inactive). Also, the aptamer binding inhibition in [9] is 3% (inactive). The response was -3.83% (inactive) in test [10] and -4.97% (inactive) in test [12]. Also, the binding (% of control) in [13] is 93.5% (inactive). Besides, in [14], the efflux inhibition (fraction of control) is 0.08 (inactive). Besides, the differentiation response in test [16] is 8.06% (inactive).
`Cc1ccc(-n2cc(CNCCN3CCOC3=O)c(-c3ccc(F)cc3)n2)cc1`: in test [1], the percent of DMSO control GFP is 103% (inactive). Besides, the values for the GFP response vs DMSO in test [2] and in test [4] were 107% (inactive) and 85% (inactive), respectively. Moreover, the percent response of DMSO control in [3] was 108% (inactive). Also, the GFP response, % of DMSO in [5] was 96.5% (inactive). The molecule further displayed a double positive events in test [6] of 59.3%. The vesicle binding response in [6] was 129% (inactive). Besides, the values for the inhibition in [7], in test [11] and in [15] were 9.63% (inactive), -0.44% (inactive) and 4% (inactive), respectively. The superoxide response (% of plate) in test [8] was 109% (inactive). Moreover, the aptamer binding inhibition in test [9] is 2% (inactive). The response in [10] is -24.7% (inactive); in [12], -4.84% (inactive). The binding (% of control) in [13] was 104% (inactive). Besides, in [14], the efflux inhibition (fraction of control) is -0.36 (inactive). The differentiation response in [16] was -1.65% (inactive).
With `CCOC(=O)c1cc2c(nc1N)CC(C)(CC)OC2` (stereo not given), the percent of DMSO control GFP in test [1] was 101% (inactive). Also, the GFP response vs DMSO was 109% (inactive) in test [2] and 127% (inactive) in test [4]. The percent response of DMSO control in test [3] was 91% (inactive). For the same molecule, the GFP response, % of DMSO in test [5] was 100% (inactive). Further, the double positive events in test [6] came to 61.3%. Also, the vesicle binding response in test [6] is 170% (inactive). In addition, the values for the inhibition in test [7], in [11] and in test [15] were 9.13% (inactive), 38.2% (inactive) and 3% (inactive), respectively. Besides, the superoxide response (% of plate) in test [8] was 97.3% (inactive). In addition, in test [9], the aptamer binding inhibition was -1% (inactive). The response in test [10] was -13.4% (inactive); in test [12], -3.65% (inactive). Besides, the binding (% of control) in test [13] was 105% (inactive). For the same molecule, the efflux inhibition (fraction of control) in test [14] is -0.24 (inactive). For the same molecule, the differentiation response in [16] is 60% (active).

A word on the inhibition: it is the drop in the measured response relative to a control, in per cent.

For the origin of these results see PubChem BioAssay.
